Source: the OligoGym collection

Target: ETS1
Test: pooled miR-30 sensor sort-seq; sequence = guide strand
Settings: shRNA
Also: reference of the scale not given here.

Row | Sequence | sensor-assay potency score (higher = more potent)
1 | TGAGACATCATTTCTTTGCTGC | 0.679
2 | TAACTTGATATGGTTTCACATC | -1.41
3 | TTTTTGTCGTAATAGTAGCGTA | -0.88
4 | TTTGATAGCAAAGTAGTCATTC | -0.303
5 | TTCTGCAAGGTGTCTGTCTGGA | 0.532
6 | TGAAAGTAGCTTTTAATGCTTG | -0.0896

Target: EYA3
Test: as above
Settings: shRNA

Row | Sequence | sensor-assay potency score (higher = more potent)
7 | TTAGTCTGACCTGTGACTCCAA | -0.459
8 | TTTGGTAGCACTATAGATGTTC | 0.549
9 | TTAATCTCTGCAGTGCTTCCTT | 0.585
10 | TTTCTTCCATTGTTAAACCTGA | -0.4
11 | TTTAATGCAGTTCCTAACCAGG | -1.16
12 | TTCTAATTCACTGTCTTGGGAA | -0.169
13 | TAGTCCATATAGGAGAACCTTG | -1.31
14 | TATAATCATTGGATGAGCGAGG | -0.793
15 | TTGTGAGGTATAATCATTGGAT | -0.583
16 | TTGCTCTCCTGATTCCTGCATC | -0.293
17 | TTGCTAGTCATGTTTTTCCTGG | -0.514
18 | TTGACTTATAGTTTGCTCTCCT | 0.627
19 | TTCTGCTCTTAATCTCTGCAGT | -0.462
20 | TTGAGTCTGCTGTAGTGTCTGG | -0.331
21 | TAGATTTCTCTCACTTTCCGGT | 0.197
22 | TAGTCTGACCTGTGACTCCAAA | -0.964
23 | TAGTGTCTGGTATTGAGTCTGT | -0.308
24 | TAATCCTGGTTTGAGATGCTGG | -0.375
25 | ATCACTGTTAGTCTGACCTGTG | 0.133
26 | TTTACTTGGTGTAGTCTGGGAC | -0.478
27 | TCTGGTATTGAGTCTGTCCAGG | -0.468
28 | TAGTTTGCTCTCCTGATTCCTG | -0.14
29 | TTTTCCTGGACTGATCATCAGT | -0.683

Target: F2R
Test: as above
Settings: shRNA

Row | Sequence | sensor-assay potency score (higher = more potent)
30 | TTACACATACATCACACTCTAT | -0.0427
31 | TTTCAGGATGAACACAACGATG | -1.75
32 | TTAATAACTTAAACCTTGCCGT | 0.203
33 | TTCAGGGCTAAACTCTACCAAC | -1.3
34 | TTATTGATGGAGACTAATCTGT | -0.475
35 | TAGTACTAAGTCTTACCTCTTA | -0.241
36 | TACACCACAGCCAGAAACCGGT | -0.606
37 | TTTCTGGCCAATCTGTGTCTGA | -0.414
38 | TAAACTTTTCTTTTTAACCTCC | 0.474
39 | TAATAACTTAAACCTTGCCGTC | -1.01
40 | AAACACTAGAACTTCTACGCAC | 0.254
